{
  "source": "PubChem BioAssay",
  "note": "A number with no mark means an inactive call.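 Rule for the calls: active = viability at or below 10% of carrier control in both of two separate runs; inconclusive = viability at or below 10% in only one of the two runs; inactive = the rest.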",
  "data": [
    {"test": "SK-BR-3 cell growth inhibitors, pilot screen, 24 h, human (AID 572);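 note: compound exposure lasted between 18 and 24 h rather than exactly 24 h; 100% = carrier-treated control wells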", "settings": "SK-BR-3 viability, CellTiter-Glo luminescence, at 10 µM, active compounds read low", "units": {"viability": "%"}, "values": [
      {"smiles": "Cc1cccc2c(=O)oc(-c3ccc4c(c3)C(=O)N(CC3CCCO3)C4=O)nc12", "note": "(stereo not given)", "viability": 95},
      {"smiles": "CC(=O)NC(C)C(=O)OCc1ccc(Cl)cc1Cl", "note": "(stereo not given)", "viability": 66},
      {"smiles": "CC1CCCC(C)N1C(=O)CSc1nnc(-c2cccs2)o1", "note": "(stereo not given)", "viability": 92},
      {"smiles": "CC(C)N(C(=O)N1CCC(c2nc(-c3ccncc3)no2)CC1)C(C)C", "viability": 79},
      {"smiles": "COc1ccccc1NC(=O)N(Cc1ccco1)Cc1cc2cccc(C)c2[nH]c1=O", "viability": 90},
      {"smiles": "NC(CO)C(=O)NNCc1ccc(O)c(O)c1O", "note": "(stereo not given)", "viability": 97},
      {"smiles": "Cc1csc(NC(=O)Nc2cccc(Cl)c2)n1", "viability": 102},
      {"smiles": "CCCCOc1ccccc1C1C(C(N)=O)=C(C)Nc2nnnn21", "note": "(stereo not given)", "viability": 110},
      {"smiles": "CC(C)Oc1cc2oc(=O)c3c(c2cc1Cl)CCC3", "viability": 66},
      {"smiles": "Cc1cccc(C)c1OCC(=O)Nc1cccc(NC(=O)c2ccco2)c1", "viability": 97},
      {"smiles": "CCOC(=O)c1cnc2c(OC)cccc2c1N1CCN(c2ccc(OC)cc2)CC1", "viability": 124},
      {"smiles": "CC(C)CCNC(=O)C(C)N(Cc1ccc(F)cc1)C(=O)c1ccc(CN2CCCCC2)o1", "note": "(stereo not given)", "viability": 72},
      {"smiles": "CCn1nc(C(=O)O)c(=O)c2cc3c(cc21)OCO3", "viability": 69},
      {"smiles": "CC(=O)O[C@H]1C[C@@H]2CC[C@@H]3[C@H](CC[C@@]4(C)[C@H]3C[C@H]([N+]3(C)CCCCC3)[C@@H]4OC(C)=O)[C@@]2(C)C[C@@H]1[N+]1(C)CCCCC1", "viability": 111},
      {"smiles": "COc1ccc(S(=O)(=O)Nc2cccc(C)n2)c2ccccc12", "viability": 94},
      {"smiles": "COC(=O)[C@H](C)NC(=O)Nc1cccc(C(F)(F)F)c1", "viability": 145},
      {"smiles": "Cc1cc2c(c(=O)n1C)C(Cc1ccccc1)C(C#N)=C(N)O2", "note": "(stereo not given)", "viability": 95},
      {"smiles": "Cn1c(-c2ccc(F)cc2)cnc1SCC(=O)Nc1ccccc1N1CCOCC1", "viability": 94},
      {"smiles": "CCCNC(=O)NC1C(NC(=O)NCCC)N(C)C(=O)N1C", "note": "(stereo not given)", "viability": 86},
      {"smiles": "C=CCN(CC=C)C(=O)Nc1cc(Cl)ccc1OC", "viability": 83},
      {"smiles": "COc1cccc(NC(=O)C2CCCN2C(=O)Nc2cccc(F)c2)c1", "note": "(stereo not given)", "viability": 96},
      {"smiles": "Nc1nc(-c2ccc(Br)s2)c(Br)s1", "viability": 100},
      {"smiles": "COc1ccc(CCNC(=O)CCN2C(=O)C3CC=CCC3C2=O)cc1OC", "note": "(stereo not given)", "viability": 103},
      {"smiles": "CC[C@H](C)C(=O)O[C@H]1C[C@@H](C)C=C2C=C[C@H](C)[C@H](CC[C@@H]3C[C@@H](O)CC(=O)O3)[C@H]21", "viability": 110},
      {"smiles": "COc1cccc(-c2cc(C(=O)Nc3c(C)nn(Cc4ccccc4)c3C)no2)c1", "viability": 158},
      {"smiles": "CCn1c(SCC(=O)NC)nnc1C(C)C", "viability": 97},
      {"smiles": "Cn1c(=O)c2c(nc(NCCCO)n2Cc2cccc(Br)c2)n(C)c1=O", "viability": 91},
      {"smiles": "COc1cc(NC(=O)CSCc2cnn(-c3ccccc3)c2-n2cccc2)cc(OC)c1", "viability": 103},
      {"smiles": "COc1ccc(-n2ncc3c(NCc4ccc5c(c4)OCO5)ncnc32)cc1", "viability": 92.5},
      {"smiles": "CCN(CC(=O)Nc1ccc2c(c1)CCC2)Cc1nc2ccccc2c(=O)[nH]1", "viability": 77},
      {"smiles": "COc1ccccc1OCCOCCn1cnc2ccccc2c1=O", "viability": 87},
      {"smiles": "Cc1cn2c(-c3ccncc3)nnc2s1", "viability": 144},
      {"smiles": "c1ccc2c(SCc3cn4cccnc4n3)ncnc2c1", "viability": 108},
      {"smiles": "Cc1cnc(NC(=O)CSc2nnc(-c3ccccc3)n2Cc2ccccc2)s1", "viability": 99},
      {"smiles": "C=CCN1C(=O)CS/C1=C(\\C#N)S(=O)(=O)c1ccc(C)cc1", "viability": 114},
      {"smiles": "Cc1cc(C)n2nc(SCC(=O)N(C)Cc3ccccc3)nc2n1", "viability": 109},
      {"smiles": "COc1ccc2nc(S(=O)Cc3ncc(C)c(OC)c3C)[nH]c2c1", "note": "(stereo not given)", "viability": 88},
      {"smiles": "O=C(O)c1cccc(COCC(F)(F)C(F)F)c1", "viability": 90},
      {"smiles": "Cc1ccc(S(=O)(=O)N2CCN(C(=O)N3CCOCC3)C2C)cc1", "note": "(stereo not given)", "viability": 76},
      {"smiles": "CCOc1ccc(NC(=O)CC2NCCNC2=O)cc1", "note": "(stereo not given)", "viability": 125}
    ]}
  ]
}
